Hits are enriched below; roughly 3.7% of the tested compounds scored in any of these assays.
TCR activator: activates T cell receptor signaling; primary human leukocytes, anti-CD3, IL-2 HTRF, 48 h; 330,000 tested, under 10 active; AID 504894; Potency, µM (highest dose often 9.22 µM), inactives show top-dose activation of IL-2 secretion, hits mostly activators; note: % of control where 0% means no effect
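HTRF read-out of IL-2 secretion: europium cryptate donor excited at 320nm, d2 acceptor emission at 665nm. Cells were primary human leukocytes incubated 48 hr with compounds and a-CD3 beads, supplying TCR signal only.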
WRN helicase inh: inhibitors of human WRN helicase | Q14191 | WRN helicase unwinding, fluorescent forked duplex, kinetic | Potency, µM (series often up to 114 µM), without a hit: top-dose activity change, negative = inhibition, most hits filed as inhibitors | 0.46% of 360,000 active; note: potency is the fitted concentration of half-maximal effect; % is set by controls: 0 for no effect and ±100 for the full control effect; nearly all actives have a fitted effect of over 55% in size
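Screening of the MLSMR collection measured strand separation of a quenched forked DNA duplex (100 nM) by 20 nM WRN with 2 mM ATP, all final. Compounds were preincubated with enzyme 15 min at room temperature.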
PLK1 PBD inh: PLK1 (human) polo-box domain binding inhibition | AID 720504 | P53350 | 2.8% of 360,000 active | Plk1 PBD binding of FITC phosphopeptide, fluorescence polarization | Potency, µM, inactives show max response, negative = inhibition, actives largely listed as inhibitors; note: potency is the fitted concentration of half-maximal effect; series mostly up to about 57 µM; % is set by controls: 0 for no effect and ±100 for the full control effect; nearly all actives have a fitted effect of over 65% in size
Target sequence (P53350 whole entry, looked up, the tested form may be a part): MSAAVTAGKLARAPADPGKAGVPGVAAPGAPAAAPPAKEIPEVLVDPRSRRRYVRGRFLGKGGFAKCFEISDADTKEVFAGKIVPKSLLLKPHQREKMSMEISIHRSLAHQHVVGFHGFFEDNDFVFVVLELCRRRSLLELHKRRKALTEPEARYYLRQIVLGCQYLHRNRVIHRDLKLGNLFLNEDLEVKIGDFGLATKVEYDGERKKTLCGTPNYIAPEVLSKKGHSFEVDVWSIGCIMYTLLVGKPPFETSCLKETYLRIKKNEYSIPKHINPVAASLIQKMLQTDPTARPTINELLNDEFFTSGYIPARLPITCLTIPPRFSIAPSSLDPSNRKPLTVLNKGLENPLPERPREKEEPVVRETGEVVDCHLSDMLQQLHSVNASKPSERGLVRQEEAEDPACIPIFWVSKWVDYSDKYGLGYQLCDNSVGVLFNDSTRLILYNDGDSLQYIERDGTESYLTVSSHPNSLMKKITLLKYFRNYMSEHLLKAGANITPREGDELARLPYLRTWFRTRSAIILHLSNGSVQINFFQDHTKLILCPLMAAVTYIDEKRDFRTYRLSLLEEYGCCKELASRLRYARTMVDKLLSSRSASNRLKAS
FEN1 inhibitor: human FEN1 inhibition. P39748. 0.35% of 390,000 active. Recombinant FEN1 flap cleavage, fluorescence, 15 min. Potency, µM (highest dose often 114 µM), for the others: at the highest dose activity change, negative = inhibition, most hits filed as inhibitors. AID 588795; note: potency is the fitted concentration of half-maximal effect; % is set by controls: 0 for no effect and ±100 for the full control effect; nearly all actives have a fitted effect of over 65% in size
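Nuclease activity of 10 nM FEN1 was measured after 15 min of room-temperature exposure to titrated compounds, by adding 50 nM flap substrate and reading plates at 0 and 15 min.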
PI5P4Ka inh: inhibitors of human PI5P4K alpha; PI5P4Kalpha enzyme, ADP-Glo luminescence, 60 min; hits give low values; max response, %; AID 652105; 1.2% of 330,000 active; P48426; active = max response of -50% or lower; inconclusive = between -30% and -50%; inactive = -30% or higher; note: value at the top dose of about 77 µM; % is set by controls: 0 for no effect and ±100 for the full control effect
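ADP-Glo luminescence end-point read after a 60 min room-temperature kinase reaction of PI5P4Kalpha plus substrate, initiated with ATP at 5 microM final. Buffer: 0.038 M HEPES pH 7.4, EGTA, 0.1% CHAPS, 5% DMSO.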
VDR inh: inhibitors of human vitamin D receptor. P11473. VDR-SRC2-3 peptide fluorescence polarization, 2 h. Potency, µM, for inactives: max response, negative = inhibition, actives largely listed as inhibitors. 0.93% of 400,000 active; note: potency is the fitted concentration of half-maximal effect; % is set by controls: 0 for no effect and ±100 for the full control effect
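Two reagent solutions held at 4 deg C in the dark were dispensed, compounds pinned at 23 nl, and the mixture incubated 2 h at room temperature. Read-out: fluorescence polarization of VDR–SRC2-3 peptide binding.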
Starred values were filed as active, the others as inactive; ? = inconclusive; nt = not tested or not shown; [ ] = remark or other dose. Unless noted, calls come from the whole dose curve; as a rule, active = well fitted curve in the direction sought with a large enough effect; inconclusive = small, poorly fitted or top-dose-only effect, or another doubt; inactive = no such curve, though single readings can be large; an effect the other way counts as inactive or inconclusive.

SMILES	TCR activator	WRN helicase inh	PLK1 PBD inh	FEN1 inhibitor	PI5P4Ka inh	VDR inh
C[N+]1(CC(=O)c2ccc(Br)cc2)CCOCC1	nt	nt	nt	5%	nt	nt
O=C(CSc1c2c(nc3ccc(Cl)cc13)CCCC2)N1CCN(c2cccc(Cl)c2)CC1	nt	nt	nt	-20%	nt	-9%
CCN(CC)S(=O)(=O)c1ccc(N2CCOCC2)c(NS(=O)(=O)c2ccc(C(C)C)cc2)c1	0%[46.1 µM]	-8%	?	0%	-22	35µM*
Cn1c(=O)c(=O)n(C)c2cc(N3CCOCC3)c(NS(=O)(=O)c3ccc([N+](=O)[O-])cc3)cc21	-4%	-4%	19µM*	-7%	?	-7%
Cc1cccc(Nc2nnc(SCC(=O)c3c(N)n(C4CC4)c(=O)[nH]c3=O)s2)c1	-4%	-4%	-6%	21%	-3	-5%
CCOC(=O)C1=C(O)/C(=C/c2ccc(-c3ccccc3C(=O)O)o2)SC1=Nc1ccc(OC)cc1	3%	?	-8%	?	-55*	2%
O=C(Nc1cc(S(=O)(=O)N2CCOCC2)ccc1N1CCOCC1)c1ccc(S(=O)(=O)N2CCCCC2)cc1	-16%	9%	0%	0%	0	-3%
Cc1oc2cc3oc(=O)c(CC(=O)O)c(C)c3cc2c1-c1ccccc1	2%	-1%	-18%	0%	1	-4%
O=C(Cc1ccc2c(c1)OCCO2)c1c(O)cc(O)cc1O	7%	-15%	-14%	3%	nt	-1%
Cc1c(C)c(C)c(/C=C/c2ccnc3ccccc23)c(C)c1C	nt	nt	nt	-15%	nt	nt
O=C(CCc1ccc(O)cc1)c1c(O)cc(O)cc1O	5%	-3%	-7%	?	-69*	-23%
Cc1ccccc1-n1c(C)cc(/C=C(\C#N)C(=O)NCC2CCCO2)c1C (centres undefined)	-2%[46.1 µM]	4%	-9%	13%	0	9%
Cc1nc2nc(-c3cccs3)cn2nc1C	nt	-2%	30µM*	13%	-14	28%
COc1cc(/C=C/C(=O)c2cccs2)cc(OC)c1OC	nt	nt	nt	nt	nt	13µM*
Cc1ccc(N2C(=O)C3C4C=CC(CC4)C3C2=O)cc1[N+](=O)[O-] (centres undefined)	0%	-1%	-1%	1%	2	-9%
Cc1ccc(-n2c(=O)c3c(cnn3C)n(Cc3ccccc3F)c2=O)cc1	nt	nt	nt	9%	nt	3%
O=C(/C=C\c1ccccc1)Nc1ccc(NC(=O)c2ccco2)cc1	13%	?	3.4µM*	-2%	?	20µM*
COc1ccc(CNc2ncnc3ccc(-c4ccoc4)cc23)c(OC)c1	nt	nt	nt	nt	nt	40µM*
O=c1c2ccccc2nc2sc3ccccc3n12	-5%[46.1 µM]	-11%	-21%	-8%	2	-7%
C/C(N)=C(/C#N)C(=O)CSc1nc2ccccc2c(=O)n1Cc1ccc(C)cc1	nt	-15%	-13%	-21%	-8	9%
O=C(NCc1ccc(F)cc1)c1ccc2c(O)c(S(=O)(=O)c3ccccc3)c(=O)[nH]c2c1	nt	nt	nt	17%	nt	2%
Cn1c(-c2ccccc2)nc2cnccc21	-1%	2%	24µM*	-2%	-20	?
CCc1ccccc1OCCOc1ccc(C)cc1OC	4%	-13%	3µM*	-7%	-26	-19%
COc1cc(O)cc(OC)c1OC	nt	nt	nt	nt	nt	45µM*
CCCC[C@@H]1CCCO[C@@](C(=O)NCc2ccc(S(C)(=O)=O)cc2)(C(F)(F)F)C1	nt	nt	nt	-25%	nt	-17%
SMILES	TCR activator	WRN helicase inh	PLK1 PBD inh	FEN1 inhibitor	PI5P4Ka inh	VDR inh
COc1cccc(NS(=O)(=O)c2cc3c(cc2C)NC(=O)CO3)c1	-4%	7%	0%	-3%	1	9%
O=C(NC1CCCC1)C(c1ccccn1)N(C(=O)c1csnn1)C1CC1 (centres undefined)	-29%	2%	-12%	-2%	nt	-13%
CCOc1ccc(CNc2ccc(N3CCCC3)cc2)cc1	nt	-1%	?	-16%	nt	4µM*
S=c1nc2[nH]c3ccccc3c2n[nH]1	-2%	-27%	3.8µM*	-11%	-50*	?
Cc1cccc(-n2cc(CN3CCCN(C=O)CC3)c(-c3cccc(F)c3)n2)c1	nt	-12%	2%	25%	5	8%
CC12CCC=CC1C(c1ccc(/C=C/c3ccccc3)cc1F)N(Cc1ccccc1)C2=O (centres undefined)	nt	nt	nt	-19%	nt	1%
CC(C)(C)CC(C)(C)N=C1Nc2ccc(Cl)cc2N[C@]12C[C@H]1CCCC(=O)N3CC[C@@H](C2)[C@@H]13	nt	nt	nt	-17%	nt	nt
O=C(Cc1ccccc1)Nc1ccccc1Oc1ccccc1	0%[46.1 µM]	-9%	7%	-6%	-1	?
CC(C)CN1C(=O)c2ccc(C(=O)Nc3ccccc3C(=O)O)cc2C1=O	5%	-2%	24µM*	-8%	-64*	?
O=C(CSc1cn(CC(=O)N2CCCCC2)c2ccccc12)NCC1CCCO1 (centres undefined)	-1%	-3%	27µM*	-1%	-11	?
Oc1c(Cl)cc(Cl)cc1/C=N/c1nccs1	4%	-33%	34µM*	-1%	?	79µM*
CC1CCCCN1C(=O)CSc1n[nH]c(-c2ccccc2Cl)n1 (centres undefined)	nt	nt	nt	18%	nt	8%
CC(C)(C)c1ccc(C(=S)N2CCN(c3ccccc3)CC2)cc1	4%	0%	24µM*	-16%	0	?
O=Cc1ccc(C(=O)OCC(=O)NC(=O)Nc2ccccc2F)cc1	1%[46.1 µM]	-3%	5%	5%	-57*	9%
CCOc1ccc(Nc2ccc(N)c(S(=O)(=O)O)c2)cc1	0%	?	?	-29%	-60*	-12%
O=C(Nc1ccc(NC(=O)C2CC2)cn1)c1ccccc1Cl	-1%	6%	24µM*	-4%	-15	16%
CC1=C(C#N)C(C)C2=C(CC(C)(C)CC2=O)N1 (centres undefined)	1%	1%	30µM*	-3%	-3	-4%
O=C(O)[C@H](Cc1ccccc1)NC(=O)C(c1ccccc1)(c1ccccc1)c1ccccc1	-2%	-2%	27µM*	-8%	7	-26%

Assay outcomes: PubChem, National Center for Advancing Translational Sciences (NCATS)
